Compounds with a hit are over-represented: about 3.7% of the library has one in this group of screens.
BoNT A protease = BoNT A light chain protease inhibition; multiplex microsphere protease substrate cleavage, flow cytometry; inhibition, % at 10 µM; 360,000 compounds, 0.17% hits; note: plate controls were buffer without enzyme for full effect and enzyme alone for no effect
BoNT F protease = inhibitors of Botulinum neurotoxin F light chain protease. Multiplex microsphere protease cleavage assay, flow cytometry. inhibition, % at 10 µM. 360,000 compounds, 0.22% hits; in the data active = inhibition above about 35%, passing the limit was not always enough; inconclusive = no clear call, values can overlap the other calls; note: plate controls were buffer without enzyme for full effect and enzyme alone for no effect
Autofluor counter = counter-screen for toxin protease inhibitors: compound fluorescence; compound autofluorescence counterscreen, microsphere flow cytometry; active compounds read high; fluorescence intensity (no concentration beside the values); 360,000 compounds, 3.1% hits; AID 624483; in the data active = fluorescence intensity above about 16000; inconclusive = no clear call, values can overlap the other calls
Anthrax LF prot = inhibitors of Bacillus anthracis lethal factor protease; AID 588501; inhibition, % at 10 µM; multiplex microsphere protease cleavage assay, LF; 360,000 compounds, 0.12% hits; note: plate controls were buffer without enzyme for full effect and enzyme alone for no effect
MazF activator = activators of E. coli MazEF toxin-antitoxin RNase; P0AE70; FAM/BHQ RNA-DNA oligo cleavage fluorescence, 5 h; activation, % at 20 µM; 350,000 compounds, 0.32% hits; AID 504720; in the data active = activation above about 50%
Starred values were filed as active, the others as inactive; ? = inconclusive; / = not tested or not shown. Cut-off read from the data, not from the text of the source, unless noted: active = inhibition above about 30%; inconclusive = no clear call, values can overlap the other calls; inactive = below that.

SMILES	BoNT A protease	BoNT F protease	Autofluor counter	Anthrax LF prot	MazF activator
CCN1CCN(C(=O)c2nn(-c3ccccc3)c(=O)c3ccccc23)CC1	2	2	18559*	-2	-5
O=[N+]([O-])c1ccc(Cl)c(/C=N/N2CCN(Cc3ccc(Cl)cc3)CC2)c1	?	4	18114*	-8	1
Cc1cccc(NC(=O)c2nc[nH]c2C(=O)NCCCCNC(=O)c2[nH]cnc2C(=O)Nc2cccc(C)c2)c1	0	-9	3987	-2	-88
Cc1ccccc1NC(=O)/C(=C/c1cccs1)NC(=O)c1ccco1	0	3	2456	0	9
CCN(CC(=O)Nc1c(F)cccc1F)C(=O)CCNC(=O)c1ccc([N+](=O)[O-])cc1	-1	-2	?	3	3
O=C(CN1C(=O)CSc2ccccc21)Nc1ccccc1C(=O)N1CCOCC1	3	2	22009*	-1	8
CC(C)N1CCc2c(sc(N)c2C#N)C1	25	4	19341*	24	14
O=c1c2ccccc2oc2c1oc1ccccc12	0	-2	3480	-8	-1
O=C1C(=O)N(c2cccc(Cl)c2)C(c2ccccc2[N+](=O)[O-])/C1=C(\O)c1ccccc1 (configuration not stated)	-2	0	21218*	0	1
Cc1cccc(Nc2nc(NC(C)C)nc(Oc3ccc(=O)n(C)n3)n2)c1	-2	-4	23566*	-2	-2
CCCC(C(=O)OCC)P(=O)(c1ccccc1)c1ccccc1 (configuration not stated)	?	1	23167*	-3	-1
COc1ccc(-c2nc(-c3ccccc3)c(-c3cc([N+](=O)[O-])ccc3C)[nH]2)cc1O	0	-3	3066	-5	6
COc1ccc(-c2cnc3c(-c4ccc(F)cc4)cnn3c2N)cc1	-1	3	3654	0	-7
CCOc1ccccc1C(=O)NCC(=O)N1CCN(Cc2ccc3c(c2)OCO3)CC1	0	-6	3686	-4	2
CCCCC(=O)Nc1ccc2oc(-c3ccncc3)nc2c1	-1	4	6848	6	10
COc1cc(NC(=O)c2ccco2)c(C(=O)O)cc1OC	-2	-2	23681*	-3	-7
CC(C)NC(=O)/C=C/C(=O)O	0	4	4027	-5	4
C=C(C)CSc1nnc([C@@H](N)Cc2ccccc2)o1	?	?	3783	-40	4
NC1=NC(=O)/C(=C/c2cccs2)S1	-1	-2	23925*	-1	7
O=C(Cn1c(CO)nc2ccccc21)Nc1ccc2c(c1)OCCCO2	2	1	?	4	2
O=C(Cc1ccccc1)N/N=C/c1cc(Br)c(Br)o1	?	-4	16918*	2	-2
COc1ccccc1N(CC(=O)Nc1ccc(S(=O)(=O)N2CCCCC2)cc1)S(C)(=O)=O	?	-4	22900*	-2	-1
CCc1ccc(-c2cn3c(n2)SCC3)cc1	0	0	2454	1	-6
CCCNC(=O)CCC(=O)Nc1ncc(-c2ccc(C)cc2)n1C	?	-4	22139*	2	5
Cc1oc(C2CC2)cc1C(=O)O	1	-1	19572*	-2	4
SMILES	BoNT A protease	BoNT F protease	Autofluor counter	Anthrax LF prot	MazF activator
C=CCn1c(CNC(=O)c2cccs2)nnc1SCC(=O)c1ccc(Br)cc1	-1	-1	23917*	0	71*
COc1ccc(N2C(=O)c3ccccc3NC23CCCCC3)cc1	0	7	7732	1	-7
COc1ccc(OCC(=O)c2c[nH]c3ccccc23)cc1	-2	-12	4821	3	3
Cc1ccc2c(NCc3ccco3)nc(NC(C)C)nc2c1	-1	-9	6543	-6	/
COc1cccc(CCNC(=O)CCCC(=O)c2ccccc2)c1	-1	-22	3765	-4	2
Nc1c(C2=NCCO2)nnn1Cc1ccccc1	-3	-9	17624*	-9	7
O=C(c1ccccc1Cl)N1CCN(c2ccccn2)CC1	-1	4	3893	-3	-2
CNC(=S)N1CCc2sccc2C1C (configuration not stated)	0	0	6227	-1	-2

Source: PubChem BioAssay (several laboratories)
